Results published in ChEMBL document CHEMBL1157539, “Thousands of chemical starting points for antimalarial lead identification” (Nature, 2010).

Columns and labels:
Format in all cases: functional
Plasmodium falciparum [1] = test: GSK_TCMDC: Inhibition of Plasmodium falciparum 3D7 in whole red blood cells, using parasite LDH activity as an index of growth. Test compounds present at 2uM
Plasmodium falciparum [2] = test: GSK_TCMDC: Inhibition of Plasmodium falciparum Dd2 in whole red blood cells, using parasite LDH activity as an index of growth. Test compounds present at 2uM
HepG2 = test: GSK_TCMDC: Percent inhibition of human HepG2 cell line. Test compounds present at 10uM.

With `CC(C)(C)c1ccc(CNC(=O)COc2ccc(-c3nnc(-c4cccc([N+](=O)[O-])c4)o3)cc2[N+](=O)[O-])cc1` the Inhibition (Plasmodium falciparum [1]) was 93%, the Inhibition (Plasmodium falciparum [2]) was 25% and the Inhibition (HepG2) was 10%.
`CC(C)CC1c2[nH]c3ccccc3c(=O)c2CN1C(=O)OC(C)(C)C` (stereo not drawn) was tested, and the Inhibition (Plasmodium falciparum [1]) was 97%, the Inhibition (Plasmodium falciparum [2]) was 96% and the Inhibition (HepG2) was 2%.
In the case of `O=C(NCC1CCC(CNCCCc2ccccc2)CC1)Nc1ccc(Cl)c(Cl)c1` (stereo not drawn), the Inhibition (Plasmodium falciparum [1]) is reported as 99%, the Inhibition (Plasmodium falciparum [2]) is reported as 2% and the Inhibition (HepG2) is reported as 26%.
For `O=C(O)C(F)(F)F.c1cc(-c2ccc(CNC3CC3)cc2)cc(-c2nc3ccccc3[nH]2)c1`, the Inhibition (Plasmodium falciparum [1]) was 96%, the Inhibition (Plasmodium falciparum [2]) was 8% and the Inhibition (HepG2) was 17%.
`CC(C)n1cc2c(ccc3nc(N)nc(N)c32)n1` gave an Inhibition (Plasmodium falciparum [1]) of 92%, an Inhibition (Plasmodium falciparum [2]) of 0% and an Inhibition (HepG2) of 65%.
Compound `Cc1cc(N2CCOCC2)nc(Nc2ccc(NC(=O)Nc3ccc(F)cc3)cc2)n1` has an Inhibition (Plasmodium falciparum [1]) of 100%, an Inhibition (Plasmodium falciparum [2]) of 34% and an Inhibition (HepG2) of 35%.
`COCCNCc1ccc(-c2ccc3c(Nc4ccc(Cl)cc4F)ccnc3c2)o1` was tested, and the Inhibition (Plasmodium falciparum [1]) was 100%, the Inhibition (Plasmodium falciparum [2]) was 100% and the Inhibition (HepG2) was 15%.
`Br.CC1(C)NC(N)=NC(=N)N1OCCSCc1cc(Cl)sc1Cl` gave an Inhibition (Plasmodium falciparum [1]) of 93%, an Inhibition (Plasmodium falciparum [2]) of 72% and an Inhibition (HepG2) of 70%.
In the case of `COc1ccc(O)c(C(=O)c2cnc3c(c2)c(-c2ccc(F)cc2)c(C#N)c(=O)n3C)c1`, the Inhibition (Plasmodium falciparum [1]) is reported as 92%, the Inhibition (Plasmodium falciparum [2]) is reported as 14% and the Inhibition (HepG2) is reported as 7%.
`CCc1ccc(S(=O)(=O)Nc2ccc(CCN(C)C3CCN(C)CC3)cc2)cc1` was tested, and the Inhibition (Plasmodium falciparum [1]) was 86%, the Inhibition (Plasmodium falciparum [2]) was 9% and the Inhibition (HepG2) was 25%.
Compound `N#Cc1cccc(NC(=O)Nc2cccc(-c3cccc(-c4nc5cc(C(F)(F)F)ccc5[nH]4)c3)c2)c1` has an Inhibition (Plasmodium falciparum [1]) of 100%, an Inhibition (Plasmodium falciparum [2]) of 99% and an Inhibition (HepG2) of 74%.
